Only some compounds are listed: those with a hit (about 2.4% of all), similar ones and a draw of the others.
D2 antagonist: D2 dopamine receptor (human) antagonism | HEK293 TREx D2 cells, calcium flux, dopamine EC80 | inhibition, % at 10 µM | 2% of 340,000 active | AID 485344; in the data active = inhibition above about 30%; inactive = below that, where a call was filed; note: 0% is about no effect
Target sequence (P14416 whole entry, looked up): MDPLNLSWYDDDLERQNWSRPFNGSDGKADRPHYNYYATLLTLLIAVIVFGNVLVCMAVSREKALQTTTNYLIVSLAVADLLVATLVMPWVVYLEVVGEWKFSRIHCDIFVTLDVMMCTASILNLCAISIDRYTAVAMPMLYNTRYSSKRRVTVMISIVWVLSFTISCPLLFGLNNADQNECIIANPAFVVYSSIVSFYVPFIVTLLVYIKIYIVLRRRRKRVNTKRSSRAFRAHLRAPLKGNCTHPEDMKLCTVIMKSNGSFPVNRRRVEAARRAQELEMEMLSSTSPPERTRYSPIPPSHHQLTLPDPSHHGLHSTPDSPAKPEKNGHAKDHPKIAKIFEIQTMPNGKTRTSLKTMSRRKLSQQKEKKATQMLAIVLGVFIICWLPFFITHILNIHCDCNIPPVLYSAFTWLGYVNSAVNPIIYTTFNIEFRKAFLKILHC
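In this primary screen, negative modulation is detected by tracking calcium flux after an EC80 dopamine challenge in inducible HEK293 T-REx D2 cells preexposed to test compound for 180 s.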
D2 ag-1: activates the human D2 dopamine receptor; 0.53% of 340,000 active; HEK293 T-REx D2 cells, calcium flux agonist mode; P14416; activation, % at 2 µM;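 active = activation over 3 SD above normal in the single-dose calcium agonist read, cut at about 30% in these data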; note: 0% is about no effect
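Tetracycline-induced HEK293 T-REx cells with force-coupled D2 receptor, plated overnight at 30 C, loaded with no-wash calcium dye. After a 10 s baseline, compound was pin-added and calcium flux read kinetically for 180 s; calcium rises flagged agonists.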
D2 PAM-1: D2 dopamine receptor (human) potentiation; AID 485347; HEK293 T-REx D2, calcium flux, EC20 dopamine potentiation; 0.34% of 340,000 active; P14416; potentiation, % at 10 µM;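 active = potentiation over 3 SD above the plate norm, cut at about 30% in these data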; note: 0% is about no effect
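Calcium flux readout, no-wash dye, 1 read/s. Inducible HEK293 Trex D2 line, overnight 30 C. Compound alone 180 s (agonist flags), then EC20 dopamine, another 180 s to score potentiation.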
D2 ag-2: activates the human D2 dopamine receptor | AID 624465 | P14416 | activation, % (concentration not given with the values) | DiscoveRx PathHunter D2 beta-arrestin, luminescence, 90 min; 100% = 57 uM dopamine signal | 0.084% of 360,000 active; in the data active = activation above about 40%; inconclusive = between about 15% and that limit
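Agonist mode: compounds alone added to overnight-plated D2 PathHunter cells for 90 min at 37 C, with 57 uM final dopamine (EC100) defining full response. Beta-arrestin recruitment detected by chemiluminescent reagent, read after 1 h at ambient temperature.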
D2 PAM-2: positive allosteric modulators of human D2 dopamine receptor | DiscoveRx D2 beta-arrestin cells, luminescence, 90 min; 100% = 57 uM dopamine signal | potentiation, % (no concentration beside the values) | 0.23% of 360,000 active | AID 624464; in the data active = potentiation above about 50%; inconclusive = mostly about 30% to 49%
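PathHunter beta-arrestin assay in DiscoveRx D2 cells. Compounds were added with an EC20 of dopamine (50 nM final) for 90 min at 37 deg C. Luminescence was read 1 h after detection reagent, with 57 uM dopamine as the EC100 control.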
* = called active by the depositor.

For O=C(NCc1ccccc1)C(=O)NCC(c1ccco1)N1CCN(c2ccccc2F)CC1 (stereo not given) the results were D2 antagonist -6, D2 ag-1 11, D2 PAM-1 -5, D2 ag-2 -4 and D2 PAM-2 -2.
O=C1CC(N2CCN(c3ccccc3)CC2)C(=O)N1c1cccc(Br)c1 (stereo not given) was read as D2 antagonist 2, D2 ag-1 1, D2 PAM-1 37*, D2 ag-2 -6 and D2 PAM-2 -4.
NNC(=O)CS(=O)(=O)CS(=O)(=O)CC(=O)NN was read as D2 ag-2 0 and D2 PAM-2 -8.
For CCc1ccc2oc(-c3cc(NC(=O)C(C)C)cc(C)c3O)nc2c1 the results were D2 ag-1 -1 and D2 PAM-1 -1.
Screening CC(=O)Nc1ccc(CNc2nc3cc(-c4cccc(C(F)(F)F)c4)sc3c(=O)n2C)cc1 returned D2 ag-2 -3 and D2 PAM-2 -12.
Screening COc1ccc(CN2CCC(CO)(Cc3ccccc3C(F)(F)F)CC2)c(F)c1 returned D2 antagonist 43*, D2 ag-1 -1, D2 PAM-1 -12, D2 ag-2 -2 and D2 PAM-2 -18.
CC(C)(C)c1ccc(C(=O)CSc2n[nH]c(=O)[nH]c2=O)cc1 was read as D2 antagonist 31*, D2 ag-1 0, D2 PAM-1 -8, D2 ag-2 -3 and D2 PAM-2 -1.
`Cc1cc(C)cc(OCc2nnc(SCC(=O)N3CCCCC3)o2)c1` gave D2 antagonist -4, D2 ag-1 -1, D2 PAM-1 44*, D2 ag-2 -2 and D2 PAM-2 -2.
`COc1ccccc1OC1OC2COC(c3ccco3)OC2C(O)C1NC(C)=O` (stereo not given) gave D2 antagonist -11, D2 ag-1 1, D2 PAM-1 -10, D2 ag-2 2 and D2 PAM-2 -13.
O=C(CCc1nc2ccccc2c(=O)[nH]1)Nc1cc(C(F)(F)F)ccc1N1CCCC1 was read as D2 antagonist 15, D2 ag-1 0, D2 PAM-1 -8, D2 ag-2 -1 and D2 PAM-2 -2.
Screening Cc1cc(C=C2C(=O)c3ccccc3C2=O)c(C)n1-c1ccc(Cl)cc1 returned D2 antagonist 33*, D2 ag-1 1, D2 PAM-1 9, D2 ag-2 -3 and D2 PAM-2 -8.
Cc1cc(C(=O)N2CCN(c3cccc(Cl)c3)CC2)c2c(C)nn(-c3ccccc3Cl)c2n1 was read as D2 ag-1 -1 and D2 PAM-1 -10.
Screening COc1ccc(S(=O)(=O)NCc2cn3c(C)csc3n2)cc1F returned D2 antagonist 32*, D2 ag-1 0, D2 PAM-1 8, D2 ag-2 -2 and D2 PAM-2 2.
Screening CC(C)(C)c1ccccc1OCCOCCN1CCCCCC1 returned D2 antagonist 31*, D2 ag-1 0, D2 PAM-1 -27, D2 ag-2 3 and D2 PAM-2 -10.
For COc1ccc(CCNC(=O)CN(C)S(=O)(=O)c2cccs2)cc1 the results were D2 antagonist 32*, D2 ag-1 0, D2 PAM-1 -11, D2 ag-2 -3 and D2 PAM-2 6.
Screening N#Cc1ccc(NC(=O)COC(=O)CSc2nnc(-c3ccc(Cl)cc3)o2)cc1 returned D2 antagonist 31*, D2 ag-1 2, D2 PAM-1 -1, D2 ag-2 0 and D2 PAM-2 2.
`Cc1cc(OCC(=O)Nc2ccncc2)ccc1Cl` gave D2 antagonist 1, D2 ag-1 1, D2 PAM-1 -9, D2 ag-2 10 and D2 PAM-2 -5.
For COc1ccc(OC)c(CN2CCN(CCCc3ccccc3)C(CCO)C2)c1 (stereo not given) the results were D2 antagonist 69*, D2 ag-1 1, D2 PAM-1 -35, D2 ag-2 -2 and D2 PAM-2 -4.
COc1ccccc1C1Nc2c(sc3nc(C)cc(C)c23)C(=O)N1c1ccccc1 (stereo not given) was read as D2 PAM-1 -4.
For COc1ccc(-c2nnc(SCC(=O)NNC(=O)c3ccc(C)cc3)o2)cc1 the results were D2 antagonist 5, D2 ag-1 0, D2 PAM-1 -1, D2 ag-2 0 and D2 PAM-2 6.
`CC(=O)c1c(C)[nH]c(C(=O)OCCCCN2C(=O)c3ccccc3C2=O)c1C` gave D2 antagonist 48*, D2 ag-1 -1, D2 PAM-1 4, D2 ag-2 -2 and D2 PAM-2 9.
For Cc1ccc(N(C)S(=O)(=O)c2cccc(C(=O)NCCCN3CCCC3=O)c2)cc1 the results were D2 antagonist -11, D2 ag-1 1, D2 PAM-1 -10, D2 ag-2 0 and D2 PAM-2 -3.
`Cc1cc(C)cc(NC(=O)CN2CCN(c3ncccn3)CC2)c1` gave D2 antagonist -2, D2 ag-1 -1, D2 PAM-1 5, D2 ag-2 7 and D2 PAM-2 -4.
OC(CNCc1ccc(Cl)cc1)COc1ccccc1 (stereo not given) was read as D2 antagonist 49*, D2 ag-1 1, D2 PAM-1 -23, D2 ag-2 -6 and D2 PAM-2 -21.
Screening CCCCOC(=O)/C(=C\c1ccc([N+](=O)[O-])o1)NC(=O)c1ccccc1 returned D2 antagonist -14, D2 ag-1 0, D2 PAM-1 36*, D2 ag-2 0 and D2 PAM-2 15.
Screening Cc1ccc(C(=O)c2cn(CC(=O)NCc3ccccc3Cl)c3nc(C)ccc3c2=O)cc1 returned D2 ag-1 -1 and D2 PAM-1 -8.
For O=C(Cn1c2[n+](c3ccc(C(F)(F)F)cc31)CCCCC2)Nc1ccc(Br)cc1 the results were D2 antagonist 56*, D2 ag-1 0, D2 PAM-1 -25, D2 ag-2 -3 and D2 PAM-2 -9.
`COc1ccc(Cl)cc1NC(=O)c1nnn(CC(=O)Nc2ccc(C)c(C)c2)c1N` gave D2 antagonist -3, D2 ag-1 0, D2 PAM-1 -6, D2 ag-2 0 and D2 PAM-2 -4.
O=C(NCCN1CCOCC1)c1ccc([N+](=O)[O-])cc1[N+](=O)[O-] was read as D2 antagonist 43*, D2 ag-1 1, D2 PAM-1 0, D2 ag-2 7 and D2 PAM-2 50*.
Screening O=C(C1CCN(CCCc2ccccc2)CC1)N(CCc1ccccc1)Cc1ccccc1 returned D2 antagonist 39*, D2 ag-1 5, D2 PAM-1 -23, D2 ag-2 0 and D2 PAM-2 -20.
O=C(Nc1ccnn1C1CCN(Cc2ccccn2)CC1)c1cccc(F)c1 was read as D2 antagonist 9, D2 ag-1 2, D2 PAM-1 5, D2 ag-2 -2 and D2 PAM-2 -10.
